# Changes are numbered by the printed parent chain.
# How the values were obtained:
# Assay in all cases: PBM; 200 nM protein, PBS
# Settings in all cases: dsDNA, one strand shown
# [1] = target: ALX4 (Homo sapiens, UniProt Q9H161 200-286)
# [2] = target: ALX4 (Homo sapiens, UniProt Q9H161 200-286, Q225E)
# [3] = target: ALX1 (Homo sapiens, UniProt Q15699 118-204, L144V)
# [4] = target: PITX2 (Homo sapiens, UniProt Q99697 72-157)
# [5] = target: ALX1 (Homo sapiens, UniProt Q15699 118-204, L144R)
# [6] = target: ALX1 (Homo sapiens, UniProt Q15699 118-204)
# [7] = target: T1, PAX4 (Homo sapiens, UniProt O43316 9-242, R200K)
# T1 sequence: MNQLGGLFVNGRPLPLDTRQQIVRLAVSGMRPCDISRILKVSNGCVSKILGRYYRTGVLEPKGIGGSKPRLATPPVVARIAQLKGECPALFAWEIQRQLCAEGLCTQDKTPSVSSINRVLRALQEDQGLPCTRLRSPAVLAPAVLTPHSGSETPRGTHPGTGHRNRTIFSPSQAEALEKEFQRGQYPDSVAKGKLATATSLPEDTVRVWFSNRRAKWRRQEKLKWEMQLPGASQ
# [8] = target: T2, PAX4 (Homo sapiens, UniProt O43316 9-242)
# T2 sequence: T1 sequence with K192R
# [9] = target: HOXB6 (Homo sapiens, UniProt P17509 132-218, K202E)
# [10] = target: T3, PAX4 (Homo sapiens, UniProt O43316 9-242, R200Q)
# T3 sequence: T1 sequence with K192Q
# [11] = target: T4, PAX4 (Homo sapiens, UniProt O43316 9-242, F177V)
# T4 sequence: T1 sequence with F169V, K192R
# [12] = target: T5, PAX4 (Homo sapiens, UniProt O43316 9-242, F177Y)
# T5 sequence: T1 sequence with F169Y, K192R
# [13] = target: T6, PAX4 (Homo sapiens, UniProt O43316 9-242, R227W)
# T6 sequence: T1 sequence with K192R, R219W
# [14] = target: HOXB6 (Homo sapiens, UniProt P17509 132-218)
# [15] = target: PRRX1 (Homo sapiens, UniProt P54821 80-166, F113S)
# [16] = target: PRRX1 (Homo sapiens, UniProt P54821 80-166)
# [17] = target: HOXA2 (Homo sapiens, UniProt O43364 129-215, R185T)
# [18] = target: ALX3 (Homo sapiens, UniProt O95076 139-225, N203Q)
# [19] = target: HOXA2 (Homo sapiens, UniProt O43364 129-215, R185K)
# [20] = target: ALX3 (Homo sapiens, UniProt O95076 139-225)
# [21] = target: ALX3 (Homo sapiens, UniProt O95076 139-225, L168Q)
# [22] = target: ALX3 (Homo sapiens, UniProt O95076 139-225, L168V)
# [23] = target: HOXA2 (Homo sapiens, UniProt O43364 129-215, Y150S)
# [24] = target: ALX3 (Homo sapiens, UniProt O95076 139-225, N203S)
# [25] = target: HOXA2 (Homo sapiens, UniProt O43364 129-215)
# [26] = target: T7, NKX2-6 (Homo sapiens, UniProt A6NCS4 118-204)
# T7 sequence: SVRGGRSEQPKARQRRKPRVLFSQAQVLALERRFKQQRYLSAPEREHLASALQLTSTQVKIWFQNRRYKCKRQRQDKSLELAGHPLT
# [27] = target: T8, NKX2-6 (Homo sapiens, UniProt A6NCS4 118-204, F151L)
# T8 sequence: T7 sequence with F34L
# [28] = target: HOXD13 (Homo sapiens, UniProt P35453 263-343, T313R)
# [29] = target: HOXD13 (Homo sapiens, UniProt P35453 263-343)
# [30] = target: HOXD13 (Homo sapiens, UniProt P35453 263-343, T313A)
# [31] = target: T9, NKX2-6 (Homo sapiens, UniProt A6NCS4 118-204, R150C)
# T9 sequence: T7 sequence with R33C
# Sequence of ALX4 (Homo sapiens, UniProt Q9H161 200-286, Q225E) (Q9H161 200-286 Q225E): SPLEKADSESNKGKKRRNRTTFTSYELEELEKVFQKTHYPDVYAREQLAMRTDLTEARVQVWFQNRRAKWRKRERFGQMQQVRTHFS
# Sequence of ALX4 (Homo sapiens, UniProt Q9H161 200-286) (Q9H161 200-286): as the sequence (Q9H161 200-286 Q225E) above, with E26Q counted along it
# Sequence of PRRX1 (Homo sapiens, UniProt P54821 80-166) (P54821 80-166): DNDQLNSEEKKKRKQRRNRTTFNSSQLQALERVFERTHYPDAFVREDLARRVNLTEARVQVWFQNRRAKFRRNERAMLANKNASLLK
# Sequence of HOXB6 (Homo sapiens, UniProt P17509 132-218, K202E) (P17509 132-218 K202E): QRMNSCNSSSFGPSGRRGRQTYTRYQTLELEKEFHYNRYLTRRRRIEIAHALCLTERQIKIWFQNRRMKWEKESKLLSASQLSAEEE
# Sequence of ALX3 (Homo sapiens, UniProt O95076 139-225) (O95076 139-225): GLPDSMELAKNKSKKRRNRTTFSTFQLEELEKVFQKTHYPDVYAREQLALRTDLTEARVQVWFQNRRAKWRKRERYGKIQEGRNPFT
# Sequence of HOXD13 (Homo sapiens, UniProt P35453 263-343) (P35453 263-343): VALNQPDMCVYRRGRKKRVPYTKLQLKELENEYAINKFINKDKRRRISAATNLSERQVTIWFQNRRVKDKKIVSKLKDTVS
# Sequence of ALX1 (Homo sapiens, UniProt Q15699 118-204, L144R) (Q15699 118-204 L144R): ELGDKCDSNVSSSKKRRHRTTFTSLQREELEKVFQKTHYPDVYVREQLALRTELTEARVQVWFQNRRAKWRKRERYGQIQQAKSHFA
# Sequence of HOXA2 (Homo sapiens, UniProt O43364 129-215, R185T) (O43364 129-215 R185T): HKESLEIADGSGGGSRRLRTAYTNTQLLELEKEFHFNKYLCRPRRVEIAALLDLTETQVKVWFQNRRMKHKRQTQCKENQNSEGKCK
# Sequence of ALX3 (Homo sapiens, UniProt O95076 139-225, N203S) (O95076 139-225 N203S): as the sequence (O95076 139-225) above, with N65S counted along it
# Sequence of HOXA2 (Homo sapiens, UniProt O43364 129-215, Y150S) (O43364 129-215 Y150S): as the sequence (O43364 129-215 R185T) above, with Y22S, T57R counted along it
# Sequence of ALX3 (Homo sapiens, UniProt O95076 139-225, N203Q) (O95076 139-225 N203Q): as the sequence (O95076 139-225) above, with N65Q counted along it
# Sequence of PRRX1 (Homo sapiens, UniProt P54821 80-166, F113S) (P54821 80-166 F113S): as the sequence (P54821 80-166) above, with F34S counted along it
# Sequence of ALX3 (Homo sapiens, UniProt O95076 139-225, L168V) (O95076 139-225 L168V): as the sequence (O95076 139-225) above, with L30V counted along it
# Sequence of ALX3 (Homo sapiens, UniProt O95076 139-225, L168Q) (O95076 139-225 L168Q): as the sequence (O95076 139-225) above, with L30Q counted along it
# Sequence of HOXB6 (Homo sapiens, UniProt P17509 132-218) (P17509 132-218): as the sequence (P17509 132-218 K202E) above, with E71K counted along it
# Sequence of HOXD13 (Homo sapiens, UniProt P35453 263-343, T313A) (P35453 263-343 T313A): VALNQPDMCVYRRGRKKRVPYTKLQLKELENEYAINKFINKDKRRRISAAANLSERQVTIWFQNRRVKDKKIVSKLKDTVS
# Sequence of HOXD13 (Homo sapiens, UniProt P35453 263-343, T313R) (P35453 263-343 T313R): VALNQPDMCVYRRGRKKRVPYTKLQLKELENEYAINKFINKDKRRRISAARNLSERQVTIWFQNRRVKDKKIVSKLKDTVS
# Sequence of ALX1 (Homo sapiens, UniProt Q15699 118-204, L144V) (Q15699 118-204 L144V): as the sequence (Q15699 118-204 L144R) above, with R27V counted along it
# Sequence of HOXA2 (Homo sapiens, UniProt O43364 129-215) (O43364 129-215): as the sequence (O43364 129-215 R185T) above, with T57R counted along it
# Sequence of ALX1 (Homo sapiens, UniProt Q15699 118-204) (Q15699 118-204): as the sequence (Q15699 118-204 L144R) above, with R27L counted along it
# Sequence of HOXA2 (Homo sapiens, UniProt O43364 129-215, R185K) (O43364 129-215 R185K): as the sequence (O43364 129-215 R185T) above, with T57K counted along it
sequence,measurement,setting,value
GACCGTCC,binding signal,[1],"8.08 upbm affinity estimate (log intensity, higher = more binding, comparable within an allelic series)"
same,binding signal,[2],"8.15 upbm affinity estimate (log intensity, higher = more binding, comparable within an allelic series)"
same,binding signal,[3],"6.23 upbm affinity estimate (log intensity, higher = more binding, comparable within an allelic series)"
same,binding signal,[4],"8.03 upbm affinity estimate (log intensity, higher = more binding, comparable within an allelic series)"
same,binding signal,[5],"6.38 upbm affinity estimate (log intensity, higher = more binding, comparable within an allelic series)"
same,binding signal,[6],"6.51 upbm affinity estimate (log intensity, higher = more binding, comparable within an allelic series)"
AGTCCGGC,binding signal,[7],"9.22 upbm affinity estimate (log intensity, higher = more binding, comparable within an allelic series)"
same,binding signal,[8],"9.22 upbm affinity estimate (log intensity, higher = more binding, comparable within an allelic series)"
same,binding signal,[9],"8.99 upbm affinity estimate (log intensity, higher = more binding, comparable within an allelic series)"
same,binding signal,[10],"9.29 upbm affinity estimate (log intensity, higher = more binding, comparable within an allelic series)"
same,binding signal,[11],"9.3 upbm affinity estimate (log intensity, higher = more binding, comparable within an allelic series)"
same,binding signal,[12],"9.32 upbm affinity estimate (log intensity, higher = more binding, comparable within an allelic series)"
same,binding signal,[13],"9.3 upbm affinity estimate (log intensity, higher = more binding, comparable within an allelic series)"
same,binding signal,[14],"8.89 upbm affinity estimate (log intensity, higher = more binding, comparable within an allelic series)"
ATAATTTG,binding signal,[7],"11.6 upbm affinity estimate (log intensity, higher = more binding, comparable within an allelic series)"
same,binding signal,[15],"10.9 upbm affinity estimate (log intensity, higher = more binding, comparable within an allelic series)"
same,binding signal,[8],"12.1 upbm affinity estimate (log intensity, higher = more binding, comparable within an allelic series)"
same,binding signal,[10],"12 upbm affinity estimate (log intensity, higher = more binding, comparable within an allelic series)"
same,binding signal,[11],"10.5 upbm affinity estimate (log intensity, higher = more binding, comparable within an allelic series)"
same,binding signal,[12],"10.9 upbm affinity estimate (log intensity, higher = more binding, comparable within an allelic series)"
same,binding signal,[13],"11 upbm affinity estimate (log intensity, higher = more binding, comparable within an allelic series)"
same,binding signal,[16],"13.2 upbm affinity estimate (log intensity, higher = more binding, comparable within an allelic series)"
CGGCCGAC,binding signal,[1],"7.76 upbm affinity estimate (log intensity, higher = more binding, comparable within an allelic series)"
same,binding signal,[2],"8.04 upbm affinity estimate (log intensity, higher = more binding, comparable within an allelic series)"
GAGGCACC,binding signal,[1],"8.21 upbm affinity estimate (log intensity, higher = more binding, comparable within an allelic series)"
same,binding signal,[2],"8.22 upbm affinity estimate (log intensity, higher = more binding, comparable within an allelic series)"
same,binding signal,[17],"7.41 upbm affinity estimate (log intensity, higher = more binding, comparable within an allelic series)"
same,binding signal,[18],"7.66 upbm affinity estimate (log intensity, higher = more binding, comparable within an allelic series)"
same,binding signal,[4],"7.88 upbm affinity estimate (log intensity, higher = more binding, comparable within an allelic series)"
same,binding signal,[19],"10.5 upbm affinity estimate (log intensity, higher = more binding, comparable within an allelic series)"
same,binding signal,[20],"7.72 upbm affinity estimate (log intensity, higher = more binding, comparable within an allelic series)"
same,binding signal,[21],"7.51 upbm affinity estimate (log intensity, higher = more binding, comparable within an allelic series)"
same,binding signal,[22],"7.67 upbm affinity estimate (log intensity, higher = more binding, comparable within an allelic series)"
same,binding signal,[23],"10.4 upbm affinity estimate (log intensity, higher = more binding, comparable within an allelic series)"
same,binding signal,[24],"7.65 upbm affinity estimate (log intensity, higher = more binding, comparable within an allelic series)"
same,binding signal,[25],"7.42 upbm affinity estimate (log intensity, higher = more binding, comparable within an allelic series)"
CGACAGCG,binding signal,[7],"9.45 upbm affinity estimate (log intensity, higher = more binding, comparable within an allelic series)"
same,binding signal,[8],"9.39 upbm affinity estimate (log intensity, higher = more binding, comparable within an allelic series)"
same,binding signal,[26],"9.49 upbm affinity estimate (log intensity, higher = more binding, comparable within an allelic series)"
same,binding signal,[10],"9.48 upbm affinity estimate (log intensity, higher = more binding, comparable within an allelic series)"
same,binding signal,[11],"9.36 upbm affinity estimate (log intensity, higher = more binding, comparable within an allelic series)"
same,binding signal,[12],"9.33 upbm affinity estimate (log intensity, higher = more binding, comparable within an allelic series)"
same,binding signal,[27],"9.32 upbm affinity estimate (log intensity, higher = more binding, comparable within an allelic series)"
same,binding signal,[13],"9.44 upbm affinity estimate (log intensity, higher = more binding, comparable within an allelic series)"
CAAGCCCC,binding signal,[7],"9.27 upbm affinity estimate (log intensity, higher = more binding, comparable within an allelic series)"
same,binding signal,[8],"9.32 upbm affinity estimate (log intensity, higher = more binding, comparable within an allelic series)"
same,binding signal,[28],"9.5 upbm affinity estimate (log intensity, higher = more binding, comparable within an allelic series)"
same,binding signal,[10],"9.37 upbm affinity estimate (log intensity, higher = more binding, comparable within an allelic series)"
same,binding signal,[29],"9.54 upbm affinity estimate (log intensity, higher = more binding, comparable within an allelic series)"
same,binding signal,[11],"9.26 upbm affinity estimate (log intensity, higher = more binding, comparable within an allelic series)"
same,binding signal,[12],"9.29 upbm affinity estimate (log intensity, higher = more binding, comparable within an allelic series)"
same,binding signal,[30],"9.61 upbm affinity estimate (log intensity, higher = more binding, comparable within an allelic series)"
same,binding signal,[13],"9.3 upbm affinity estimate (log intensity, higher = more binding, comparable within an allelic series)"
AGTGATTA,binding signal,[7],"11.1 upbm affinity estimate (log intensity, higher = more binding, comparable within an allelic series)"
same,binding signal,[8],"11.4 upbm affinity estimate (log intensity, higher = more binding, comparable within an allelic series)"
same,binding signal,[10],"11.1 upbm affinity estimate (log intensity, higher = more binding, comparable within an allelic series)"
same,binding signal,[11],"10.3 upbm affinity estimate (log intensity, higher = more binding, comparable within an allelic series)"
CCCCGGAG,binding signal,[7],"9.33 upbm affinity estimate (log intensity, higher = more binding, comparable within an allelic series)"
same,binding signal,[8],"9.37 upbm affinity estimate (log intensity, higher = more binding, comparable within an allelic series)"
same,binding signal,[31],"9.25 upbm affinity estimate (log intensity, higher = more binding, comparable within an allelic series)"
same,binding signal,[10],"9.35 upbm affinity estimate (log intensity, higher = more binding, comparable within an allelic series)"
same,binding signal,[11],"9.22 upbm affinity estimate (log intensity, higher = more binding, comparable within an allelic series)"
same,binding signal,[12],"9.27 upbm affinity estimate (log intensity, higher = more binding, comparable within an allelic series)"
same,binding signal,[13],"9.32 upbm affinity estimate (log intensity, higher = more binding, comparable within an allelic series)"

# — article PMC11006913
